Results on 17 molecules are retold here after ChEMBL document CHEMBL3988442, “University of Dundee, Small-Polar-MMV Screening Library” (2021).

Assay [1] concerns the target T1, Aspartate--tRNA(Asp/Asn) ligase (Mycobacterium tuberculosis (strain ATCC 25618 / H37Rv)) (UniProt P9WFW3). Further: in the data most compounds retested in dose-response had high values.
T1 sequence (whole entry): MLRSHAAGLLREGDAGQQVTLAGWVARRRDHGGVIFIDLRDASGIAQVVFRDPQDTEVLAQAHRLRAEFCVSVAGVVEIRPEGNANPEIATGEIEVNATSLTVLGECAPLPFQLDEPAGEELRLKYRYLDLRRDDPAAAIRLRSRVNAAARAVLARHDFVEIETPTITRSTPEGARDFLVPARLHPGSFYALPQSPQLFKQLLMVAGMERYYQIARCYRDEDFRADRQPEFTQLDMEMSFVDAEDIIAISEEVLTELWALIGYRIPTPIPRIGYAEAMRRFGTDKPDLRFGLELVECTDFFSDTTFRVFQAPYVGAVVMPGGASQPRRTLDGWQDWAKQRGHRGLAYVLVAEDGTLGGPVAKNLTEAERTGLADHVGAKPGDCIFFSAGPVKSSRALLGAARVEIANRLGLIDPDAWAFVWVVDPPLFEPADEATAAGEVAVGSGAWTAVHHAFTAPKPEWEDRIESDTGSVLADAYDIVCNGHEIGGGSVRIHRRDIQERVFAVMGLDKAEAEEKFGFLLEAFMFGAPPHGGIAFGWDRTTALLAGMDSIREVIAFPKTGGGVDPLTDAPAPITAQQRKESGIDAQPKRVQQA
Kind of assay: Assay for Asp RNA synthetase-1 from Mycobacterium tuberculosis. The following applies: 30 µM. Details: scale not given: direction of the effect not stated beside the values. Type of assay: functional.

The target in assay [2] is Shiga toxin 2 (Escherichia coli O157:H7) (UniProt P09385+P09386). Kind of assay: E. coli 0.157:H7 Shiga Toxin SOP - stx2 screening assay. Details: scale not given: direction of the effect not stated beside the values. The conditions noted are these: 30 µM. In kind it is functional.

In the case of `COCc1cccc(C(=O)N2CCCCC2c2nccs2)c1` (centres undefined), the values for the Percent Effect in assay [1] and in assay [2] were -3.8% and 18.2%, respectively.

Take `CCOc1ncccc1C(=O)N1CCCC(c2nccn2CCOC)C1` (centres undefined): the Percent Effect in assay [1] is -4.25%; in assay [2], -0.308%.

As to `CCn1cc(NC(=O)NCC(O)COc2cccc(F)c2)cn1` (centres undefined), the Percent Effect in assay [1] turned out to be 1.57%; in assay [2], 20.1%.

With `CNC(=O)[C@@]12CCO[C@@H]1CCN(S(=O)(=O)c1cccnc1)C2`, the Percent Effect is 0.229% in assay [1] and 7.61% in assay [2].

For the molecule `Cc1ccc(S(=O)(=O)N2C[C@H]3C[C@H](NC(=O)c4ccnn4C)[C@H]3C2)cc1`, the Percent Effect in assay [1] was found to be 0.283%; in assay [2], 8.81%.

Turning to `O=C(NCC(O)c1ccc(F)c(F)c1)c1cccnc1O` (centres undefined), the Percent Effect in assay [1] was 2.78%; in assay [2] it was -4.45%.

As for `Cn1cnc(S(=O)(=O)NCCCN2CCCCCC2)c1Cl`, the Percent Effect in assay [1] turned out to be 1.4%; in assay [2], 18.1%.

Take `CCn1nc(C)c2nc(C(C)C)nc(N3CCCCC3)c21`: the Percent Effect in assay [1] was 8.83%; in assay [2], -36.2%.

Regarding `Cc1ccc(C(=O)N2C[C@@H](OCC3CCOCC3)[C@H]3OCCC[C@H]32)o1`, the Percent Effect in assay [1] was -0.93%; in assay [2], -15.3%.

As to `c1cncc(OCc2nnn3c2CN(Cc2ccsc2)CCC3)c1`, the Percent Effect in assay [1] is -0.204%; in assay [2] it was -23%.

As for `CN(C)Cc1ccnc(C2CCCN2Cc2cc[nH]n2)n1` (centres undefined), the Percent Effect was -4.42% in assay [1] and 9.83% in assay [2].

With `COCC1CCN(C(=O)c2cccc(S(=O)(=O)NCC3(C)COC3)c2)C1` (centres undefined), the Percent Effect in assay [1] was determined as 5.94%; in assay [2], 10.4%.

For `CCC(=O)N1CCC2(COCc3c(C)nc(N(C)C)nc32)C1` (centres undefined), the results for the Percent Effect in assay [1] and in assay [2] were 6.18% and -30.5%, respectively.

Take `CCN(CC)CCNC(=O)c1ccn(COc2cc(C)cc(C)c2)n1`: the Percent Effect in assay [1] was -3.4%; in assay [2], -48.5%.

For the molecule `C1CC1c1nsc(N2CCN(C3CC3)CC2)n1`, the figures for the Percent Effect in assay [1] and in assay [2] were 2.04% and -7.43%, respectively.

Consider `Cc1nc(-c2ccsc2)ccc1C(=O)O`, for which the values for the Percent Effect in assay [1] and in assay [2] were -0.501% and -2.78%, respectively.

Turning to `CN(C)C(=O)CN1CCCCC1c1nc(N)ncc1-c1ccccc1` (centres undefined), the figures for the Percent Effect in assay [1] and in assay [2] were -1.04% and 1.46%, respectively.
